Assay results taken from PubChem BioAssay (NCI).
Compounds without any hit were thinned out: in the full panel of roughly 83,000, 20% have a hit.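 Single-dose data. Exposure time 48 hours. Values below 10 considered active.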

Assays:
Assay in all cases: NCI-60 one-dose screen, 48 h (100 = growth as untreated, 0 = no growth, -100 = all killed)
Conditions in all cases: 10 µM unless noted
[1] = system: NCI-H23 lung
[2] = system: NCI-H226 lung
[3] = system: NCI-H322M lung
[4] = system: HOP-62 NSCLC
[5] = system: NCI-H460 lung
[6] = system: NCI-H522 lung
[7] = system: A549/ATCC NSCLC
[8] = system: 786-0 renal
[9] = system: COLO 205 colon
[10] = system: DU-145 prostate
[11] = system: K-562 leukemia
[12] = system: MALME-3M melanoma
[13] = system: MDA-MB-231 breast
[14] = system: SF-268 CNS
[15] = system: SF-295 CNS
[16] = system: SF-539 CNS
[17] = system: UACC-257 melanoma
[18] = system: HOP-92 NSCLC
[19] = system: RXF 393 renal
[20] = system: M14 melanoma

Measured: growth

ClCc1ccc(Cl)c(Cl)c1
inactive: [1] 102% | [2] 93.7% | [3] 98.3% | [4] 111% | [5] 103% | [6] 94.2% | [7] 107% | [8] 95.4% | [9] 116% | [10] 106% | [11] 107% | [12] 83% | [13] 108% | [14] 101% | [15] 94.4% | [16] 99.6% | [17] 98.3%

OCCNC1CCCCC1
inactive: [1] 108% | [2] 104% | [3] 113% | [4] 99.2% | [5] 105% | [18] 108% | [7] 106% | [9] 112% | [10] 107% | [11] 101% | [12] 112% | [13] 114% | [19] 118% | [14] 102% | [15] 111% | [16] 103% | [17] 112%

O=c1[nH]c(=O)[nH]c(=O)[nH]1
inactive: [1] 97.9% | [2] 122% | [3] 104% | [5] 111% | [18] 113% | [6] 95.5% | [7] 108% | [8] 96.9% | [9] 115% | [10] 119% | [11] 65.2% | [12] 114% | [13] 122% | [19] 91.1% | [14] 116% | [15] 97.6% | [16] 104% | [17] 146% | [20] 111%

CC(=O)c1cccc(S(=O)(=O)F)c1
inactive: [1] 100% | [2] 97.2% | [3] 95.6% | [4] 98.4% | [5] 109% | [6] 89.8% | [7] 98.6% | [8] 98.4% | [9] 114% | [10] 108% | [11] 112% | [12] 98.7% | [13] 104% | [19] 98.8% | [14] 108% | [15] 83.1% | [16] 89.1% | [17] 99.2% | [20] 91.3%

N#Cc1ccc(Cl)cc1
inactive: [1] 111% | [2] 109% | [3] 119% | [4] 105% | [5] 122% | [7] 103% | [8] 108% | [9] 117% | [10] 117% | [11] 99.4% | [12] 115% | [13] 108% | [19] 120% | [14] 108% | [15] 113% | [16] 108% | [17] 104% | [20] 106%

O=C(O)c1ccccc1N(CCO)CCCl
inactive: [1] 99% | [2] 102% | [3] 90.3% | [5] 111% | [18] 79.3% | [6] 93.3% | [7] 98.1% | [8] 107% | [9] 100% | [10] 103% | [11] 100% | [12] 87.1% | [13] 112% | [19] 102% | [14] 103% | [15] 99.8% | [16] 84.6% | [17] 99% | [20] 96%

COC(=O)C1=CO[C@@H](C)[C@@H]2CN3CCc4c([nH]c5cc(OC)ccc45)[C@@H]3C[C@H]12
inactive: [1] 95.9% | [2] 94.5% | [4] 113% | [5] 99.7% | [18] 78% | [7] 95.8% | [8] 108% | [9] 101% | [10] 104% | [11] 97.6% | [13] 97.2% | [19] 115% | [14] 98.6% | [15] 117% | [16] 104% | [17] 95.7% | [20] 103%

N#CCCc1ccccc1
inactive: [1] 104% | [2] 95.4% | [3] 105% | [5] 112% | [6] 95.3% | [8] 106% | [9] 109% | [10] 119% | [11] 108% | [12] 113% | [13] 107% | [19] 114% | [14] 106% | [15] 108% | [16] 96.2% | [17] 95% | [20] 106%
